The text below walks through data of PubChem BioAssay AID430 (Sanford-Burnham Center for Chemical Genomics, 2006).

The campaign covered roughly 63,000 compounds. About 1,100 (1.7%) were called active. The sample as a whole holds a higher share of actives than the screen did. Potency and affinity values are given separately. A number with no mark means an inactive call. No stated cut-off is given here; in the data, active means cytotoxicity above about 50%; inactive means the rest.

The test in a line: cytotoxicity in HPDE-C7 cells, cell-based, fluorescence, HTS (AID 430).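 Further: cells exposed to compound for 48 hours before viability readout; 0% = vehicle and 100% = reference cytotoxic drug.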 As to conditions: HPDE-C7 pancreatic duct cells viability, at 10 µM, stronger effect = higher value.
For `Cc1ccc(Cl)cc1N1CCN(C(=O)c2cn(C)c(=O)c3c2c2ccccc2n3C)CC1`, the cytotoxicity was 93.1% (active).

Take `O=C(N1CCOCC1)N1CCN(Cc2ccccc2)CC1`: the cytotoxicity is 4.1%.

For `CC1(C)CC(=O)C2=C(C1)NC(SCC(=O)Nc1ccccc1)=C(C#N)C21CCCCC1`, the cytotoxicity is -19.2%.

Take `COc1ccc(-c2cc(-c3ccccc3O)[nH]n2)cc1OC`: the cytotoxicity was 51.6% (active).

As to `c1coc(-c2nc3ccccc3nc2-c2ccco2)c1`, the cytotoxicity was -5.7%.

For `CCOc1ccc(NC(=O)c2cccc(-n3cnnn3)c2)cc1`, the cytotoxicity is 0.4%.

As to `O=C1CC(c2cccs2)c2cc3c(cc2N1)OCO3` (centres undefined), the cytotoxicity is 1%.

As to `COc1cc(NC(=O)c2cnn3c(C)cc(C)nc23)c(OC)cc1Cl`, the cytotoxicity is 12.9%.

Consider `O=C(NCC(c1cccnc1)N1CCOCC1)c1cccs1` (centres undefined), for which the cytotoxicity was -33.1%.

Regarding `CCOC(=O)c1[nH]c(C)c(C(=O)Nc2ccccc2F)c1C`, the cytotoxicity is 43.6%.

Take `O=C(CC1SC(=Nc2ccccc2)N(CCCCO)C1=O)NCc1ccccc1` (centres undefined): the cytotoxicity was -10.8%.

As for `C=CCn1c(SCc2csc(C)n2)nc2sc3c(c2c1=O)CCCCC3`, the cytotoxicity was 4.7%.

As for `CC(C)C1Cc2c(sc3c2c(=O)n(Cc2ccccc2)c2nncn32)CO1` (centres undefined), the cytotoxicity is 7.1%.

As for `Oc1ccc2c(c1)oc1cc(O)ccc12`, the cytotoxicity was 56.4% (active).

As to `Clc1ccc(C2=Nn3c(nnc3-c3n[nH]c4c3CCC4)SC2)cc1`, the cytotoxicity is 46.1%.

Take `COCCCN1C(=O)c2[nH]nc(-c3ccccc3O)c2C1c1cccc(Cl)c1` (centres undefined): the cytotoxicity was 13.3%.

Consider `Cc1ccc(C2CC(=O)Nc3cc4c(cc32)OCCO4)s1` (centres undefined), for which the cytotoxicity was -4.6%.

On to `Cc1cccc(S(=O)(=O)C(C#N)c2nc3ccccc3nc2N2CC(C)OC(C)C2)c1` (centres undefined), for which the cytotoxicity is 7.1%.

As for `CCOC(=O)Cn1nnc(-c2ccc(OCC(C)C)cc2)n1`, the cytotoxicity is -9.5%.

With `CC(NS(=O)(=O)c1ccc(Br)cc1)C(c1cccs1)N1CCN(C)CC1` (centres undefined), the cytotoxicity was -8.4%.

As to `O=C(CSc1nc2ccccc2o1)Nc1ccccc1`, the cytotoxicity is -13.9%.

Consider `CN(CCNC(=O)Cn1c(=O)sc2ccccc21)Cc1ccccc1`, for which the cytotoxicity is 10.4%.

Take `O=C(CN1CCN(c2ccccn2)CC1)N1c2ccccc2Sc2ccc(C(F)(F)F)cc21`: the cytotoxicity was 22.1%.

On to `O=C(NC1CCc2ccccc21)C1CCN(S(=O)(=O)c2ccc(-n3cnnn3)cc2)CC1` (centres undefined), for which the cytotoxicity is -11%.

`Cc1cc(Nc2ccccc2)nc(-c2ccccc2O)n1`: the cytotoxicity was -2.9%.

As to `CCOC(=O)c1ccc(-n2c(=O)[nH]c3ccccc3c2=O)cc1`, the cytotoxicity is -12.3%.

For `O=C(CN1C(=O)CSC1=O)NCc1ccccc1`, the cytotoxicity was 8.1%.

As to `CC(=O)C(C)Oc1ccc2c3c(c(=O)oc2c1)CCCCC3` (centres undefined), the cytotoxicity was -15.5%.

Turning to `COc1ccc(S(=O)(=O)NCCC(=O)NCc2cccs2)cc1`, the cytotoxicity is -13.7%.

On to `CCOC(=O)c1[nH]c2ccc(OC)cc2c1NC(=O)C(C)N1CCSCC1` (centres undefined), for which the cytotoxicity is 19.3%.

Take `CC(C)c1nnc(NC(=O)CSc2nc3ccccc3s2)s1`: the cytotoxicity was -8.4%.

`Cc1ccc(C(=O)NCCn2cc(SCC(=O)Nc3nnc(C)s3)c3ccccc32)cc1`: the cytotoxicity is -2%.

With `Cc1ccc(-n2c(=O)cc(N3CC(C)CC(C)C3)[nH]c2=O)cc1` (centres undefined), the cytotoxicity is -15.2%.

Regarding `COc1ccc(N2CCN(C(=O)c3cn(C)c(=O)c4c3c3ccccc3n4C)CC2)cc1`, the cytotoxicity was 10.1%.

With `CCOc1ccc(Nc2cc(C)nc(-n3nc(C)cc3C)n2)cc1`, the cytotoxicity is 49.1%.

Regarding `CC1Cc2nc(SCC(=O)N3CCc4ccccc43)n(C)c(=O)c2S1` (centres undefined), the cytotoxicity was -19.6%.

On to `CCOC(=O)N1CCC(N2CCN(S(=O)(=O)c3ccc(NC(C)=O)cc3)CC2)CC1`, for which the cytotoxicity is -12.8%.

Consider `CCNC(=O)N1C(=O)C2(OCCO2)c2ccccc21`, for which the cytotoxicity is -15.9%.

In the case of `Cc1ccsc1-c1nc(CSCC(=O)NCc2ccc3c(c2)OCO3)c(C)o1`, the cytotoxicity was 5.8%.

Take `O=C(NCc1ccco1)C(c1cccs1)N(Cc1ccccc1)C(=O)Cn1nnc2ccccc21` (centres undefined): the cytotoxicity is 3.4%.

Turning to `O=c1oc2ccccc2c2c1ncn2-c1ccccc1`, the cytotoxicity was -17.3%.

Take `CCn1c2ccccc2c2cc(N)ccc21`: the cytotoxicity was 15.8%.

With `COC(=O)Nc1ccc(NC(C)=O)cc1`, the cytotoxicity was -16%.

As for `CC1(C)Cc2c(sc3c2c(=N)n(Cc2ccco2)c(=O)n3CC(=O)Nc2ccccc2)CO1`, the cytotoxicity was 5.3%.

Regarding `Cc1nc(CNS(=O)(=O)c2ccc3c(c2)OCCO3)cs1`, the cytotoxicity was -11.4%.

For the molecule `CCOc1cccc(/C(O)=C2/C(=O)C(=O)N(CCOC)C2c2ccc(C)o2)c1` (centres undefined), the cytotoxicity was -8%.

Turning to `Cc1ccc(C)c(NC(=O)CCn2nc(C)cc2C)c1`, the cytotoxicity was -17.9%.

Turning to `CC1=C(C#N)C(c2cn(-c3ccccc3)nc2-c2cccs2)C(C#N)=C(C)N1`, the cytotoxicity is 41.2%.

`N#CC1=C2SCN(Cc3ccccc3)CN2C(=O)CC1c1cccs1` (centres undefined): the cytotoxicity was -17.2%.

Turning to `O=C1SC(SCc2ccccc2)=N/C1=C\c1ccco1`, the cytotoxicity was 2.6%.

On to `CCOc1ccc(NC(=O)CN2C(=O)COc3ccc(Cl)cc32)cc1`, for which the cytotoxicity was -2%.

In the case of `CCOC(=O)c1ccc(Oc2cc(C)nc(SC)n2)cc1`, the cytotoxicity is 50.9% (active).

`CCCOc1ccccc1C1CC(=O)Nc2cc3c(cc21)OCO3` (centres undefined): the cytotoxicity was 54.1% (active).

For `CCc1nnc(NC(=O)c2c(O)c3cccc4c3n(c2=O)CC4)s1`, the cytotoxicity is 34.5%.

As for `CC1CCCN(c2nc3ccccc3nc2C(C#N)S(=O)(=O)c2ccccc2)C1` (centres undefined), the cytotoxicity is 52.3% (active).

As to `CCc1c(O)nc(SCC(=O)Nc2ccc(C)cc2)n(C2CCCCC2)c1=O`, the cytotoxicity was 51.2% (active).

For the molecule `COc1ccc2nc(NC(=O)CN(c3ccc(C)cc3)S(=O)(=O)c3c(C)nn(C)c3C)sc2c1`, the cytotoxicity is 10.7%.

For `COCCOC(=O)c1[nH]c2c(c1C)C(=O)C(C(=O)OC)C(C)C2` (centres undefined), the cytotoxicity is -7.3%.

Turning to `COc1ccc(C2CC(=O)C3=C(C2)NC(C)=C(C#N)C3c2ccc(N(C)C)cc2)cc1` (centres undefined), the cytotoxicity is -4.4%.

Turning to `CC(C)NC(=O)Cn1c(SCC(=O)N2CCCCCC2)nc2ccccc21`, the cytotoxicity was -7.8%.

Consider `C=CCn1c(SCC(=O)NC2CCCCC2)nnc1-c1sc(N)nc1C`, for which the cytotoxicity is -10%.

`NC1=NC2(CCC(c3ccccc3)CC2)n2c(nc3ccccc32)N1` (centres undefined): the cytotoxicity was 77.1% (active).

Consider `Cc1ccc(C)c(S(=O)(=O)c2c(N)n(/N=C/c3ccco3)c3nc4ccccc4nc23)c1`, for which the cytotoxicity was 33.6%.

In the case of `CSCc1nnc(NC(=O)c2ccc(S(=O)(=O)N(CC(C)C)CC(C)C)cc2)o1`, the cytotoxicity is 62.4% (active).
